According to PubChem BioAssay (NCI):
The panel holds about 79,000 compounds, 15% with a hit somewhere; the sample as a whole holds those more often. Cut-off read from the data, not from the text of the source: active = growth inhibition above about 70%; inactive = the rest.

Columns and labels:
[1] = NCI Yeast Anticancer Drug Screen. Data for the rad50 strain (AID 155);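 note: 0% = growth of vehicle-only cultures of the same strain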; conditions: S. cerevisiae rad50 strain growth inhibition; at 50.0 µM; stronger effect = higher value
In short: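 Growth of the mutant yeast was measured after compound exposure and referenced to vehicle-treated cultures.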

[2] = NCI Yeast Anticancer Drug Screen. Data for the mec2-1 strain (AID 157); conditions: S. cerevisiae mec2-1 strain, at 50.0 µM, stronger effect = higher value
In short: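 Yeast mec2-1 mutant treated with compound. Readout: growth inhibition vs vehicle controls.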

[3] = NCI Yeast Anticancer Drug Screen. Data for the sgs1 mgt1 strain (AID 161);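 note: 0% = growth of cultures given vehicle only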; conditions: S. cerevisiae sgs1 mgt1 strain, at 50.0 µM, stronger effect = higher value
In short: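 Inhibition of yeast growth, normalised to vehicle-treated controls, is reported for a strain bearing genetic alterations in DNA damage repair.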

[4] = NCI Yeast Anticancer Drug Screen. Data for the cln2 rad14 strain (AID 165);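 note: 0% = growth equal to vehicle treated cultures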; conditions: S. cerevisiae cln2 rad14 strain, at 50.0 µM, stronger effect = higher value
In short: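 cln2 rad14 yeast strain; compound exposure; growth inhibition read vs vehicle controls.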

[5] = NCI Yeast Anticancer Drug Screen. Data for the bub3 strain (AID 167); conditions: S. cerevisiae bub3 mutant strain, at 50.0 µM, stronger effect = higher value
In short: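 Whole-cell yeast assay. The mutant strain was incubated with compounds, and growth inhibition was determined by comparison with vehicle-treated cells.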

[6] = NCI Yeast Anticancer Drug Screen. Data for the mlh1 rad18 strain (AID 175); conditions: S. cerevisiae mlh1 rad18 strain growth inhibition; at 50.0 µM; stronger effect = higher value
In short: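 Yeast w/ defined DNA-repair lesions; compound exposure; growth vs vehicle controls → % inhibition.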

Measured: growth inhibition

O=C(Nc1c(C(=O)NC2CCCCC2)[nH]c(=O)[nH]c1=O)c1ccc(Cl)cc1
inactive: [1] -18.8% | [2] -1.35% | [3] -19.4% | [4] 2.85% | [5] -0.25% | [6] 5.5%

Cc1ccc(S(=O)(=O)N/N=C(\C(=O)Nc2cccc([N+](=O)[O-])c2)c2nc3ccc([N+](=O)[O-])cc3[nH]c2=O)cc1
inactive: [1] -3% | [2] -6% | [3] 3.65% | [4] 7.4% | [5] -3.1% | [6] 2.2%

CN(/C=C1\CCCCC1=O)c1ccccc1
inactive: [1] -4.35% | [2] -17.2% | [3] -35.4% | [4] -14.4% | [5] -22.2% | [6] -7%

O=CC(C(=O)c1ccccc1[N+](=O)[O-])c1ccccc1 (centres undefined)
inactive: [1] 9.6% | [2] 5.7% | [3] 15.9% | [4] 15.8% | [5] 13.7% | [6] 13.4%

C/C(=N\O)c1ccc(OCc2cc(C(F)(F)F)cc(C(F)(F)F)c2)cc1
inactive: [1] -10.1% | [2] -26.2% | [3] -6.75% | [4] -1.5% | [5] -2.15% | [6] 7.5%

C=CCC(O)c1ccc(OC)c(OC)c1 (centres undefined)
inactive: [1] 2.55% | [2] -3.3% | [3] -6.3% | [4] -19.1% | [5] 3.4% | [6] 0.55%

O=C(OCCSC(=S)N1CCCCC1)c1ccccc1
inactive: [1] -13.5% | [2] -8.6% | [3] 2.4% | [4] -11.9% | [5] 16.6% | [6] -0.4%

O=[N+]([O-])c1ccc(S(=O)(=O)n2cccc2)cc1
inactive: [1] 0.9% | [2] 8.8% | [3] -8.05% | [4] -20.9% | [5] 3.6% | [6] -19.8%

Cc1cc2nc3[nH]c(=O)c4c(n3c2cc1C)CCC4
inactive: [1] 0% | [2] -6.8% | [3] 0.2% | [4] -8.95% | [5] 8.45% | [6] -15.2%
